{"source": "PubChem BioAssay (NCATS)", "note": "Records with an inconclusive call do not appear. A number with no mark means an inactive call. Active and inactive are the calls of the source. The call rests on the fitted dose curve; in most records, active means well fitted inhibition curve with a large enough effect; inconclusive means small, poorly fitted or top-dose-only effect; inactive means no such curve, though single readings can be large or run the other way. On the % scale 0 is the no-effect control and ±100 the full control effect.", "data": [{"tested_on": "Zika virus NS2B-NS3 protease (linked construct)", "experiment": "Primary screen NINDS Rhodamine qHTS for Zika virus inhibitors (AID 1347160); further: nearly all actives have a fitted effect of over 55% in size", "details": "purified NS2B-NS3 protease, Rhodamine110 substrate fluorescence; series mostly up to 57.1 µM; activity change, negative = inhibition: at the top concentration", "summary_of_the_method": "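Purified linked NS2B-NS3 protease (NS2B hydrophilic domain joined to NS3 protease by flexible linker), 25 nM in 10 mM Tris-HCl pH 8.0, 0.01% Tween 20. Compounds titrated, 15 min preincubation at room temperature; 1.5 microM Rhodamine110 substrate, FITC fluorescence change over 15 min.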", "values": [{"smiles": "CC(=O)O[C@@H](CO[C@@H]1O[C@H](CO)[C@H](O)[C@H](O)[C@H]1O)[C@]1(C)C=C2CC[C@@H]3C(C)(C)[C@@H](O)CC[C@@]3(C)[C@@H]2CC1", "outcome": "inactive [at 33.1 µM]"}, {"smiles": "CCn1cc(NC(=S)Nc2cc(Cl)ccc2OC)c(C(N)=O)n1", "outcome": "inactive"}, {"smiles": "O=C(O)CC(=O)OC[C@H]1O[C@@H](Oc2ccc3c(c2)OC[C@H]2c4cc5c(cc4O[C@@H]32)OCO5)[C@H](O)[C@@H](O)[C@@H]1O", "outcome": "inactive [at 33.1 µM]"}, {"smiles": "CC1=C2C[C@H]3O[C@@]3(C)CCC3O[C@@]3(C)C[C@@]2(O)OC1=O", "note": "(stereo not given in full)", "activity change, negative = inhibition": "31.3%"}, {"smiles": "CCC(=O)O[C@H]1C(C)(C)[C@H]([C@@H](O)C(=O)OC)[C@]2(C)C(=O)[C@@]1(O)[C@H]1O[C@]13C1CC(=O)O[C@@H](c4ccoc4)[C@]1(C)CCC32", "note": "(stereo not given in full)", "activity change, negative = inhibition": "22.5% [at 15.1 µM]"}, {"smiles": "CC1=CC(=O)C(=C(C)C)CC2C1CCC2(C)O", "note": "(stereo not given)", "activity change, negative = inhibition": "-3.97%"}, {"smiles": "CC(C)[C@@](C)(O)[C@@H]1CN(c2nc(-c3[nH]nc4ncccc34)c(F)cc2Cl)CCN1", "activity change, negative = inhibition": "3.02%"}, {"smiles": "CC(CO)C1CCC2(C)CC3C(CO)CC(O)C3C(C)(O)C/C=C/12", "note": "(stereo not given)", "activity change, negative = inhibition": "0.235% [at 33.1 µM]"}, {"smiles": "C=C[C@H]1[C@H](O[C@@H]2O[C@H](CO)[C@@H](O)[C@H](O)[C@H]2O)OC=C(C(=O)OC)[C@H]1CC(=O)O", "outcome": "inactive [at 33.1 µM]"}, {"smiles": "CC(O)/C=C/C1(O)C2(C)COC1(C)CC(O)C2", "note": "(stereo not given)", "outcome": "inactive"}]}]}
